eIF4H inh = human eIF4H binding inhibitors, primary screen, translation initiation inhibitor project, biochemical, uHTS, fluorescence polarization; hit rate 0.94% among 290,000; eIF4H fluorescence polarization binding assay; inhibition, % at 35 µM; Eukaryotic translation initiation factor 4H (Homo sapiens), Q15056;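 note: calls also rest on retests at 20 µM and on dose response follow-up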
EBV gp42 block = Epstein-Barr virus gp42 inhibitors, primary screen, biochemical, uHTS, fluorescence polarization. Fluorescence polarization binding assay, mP read-out. Glycoprotein 42 (Epstein-Barr virus (strain AG876)), Q1HVG2. hit rate 0.42% among 220,000. inhibition, % (tested at 21.74 µM); in the data active = inhibition above about 50%
MEX-5 binding = MEX-5 zinc finger RNA-binding disruptors – biochemical, C. elegans, fluorescence polarization, MLPCN library, primary screen; AID 1832, 2009; hit rate 0.38% among 300,000; Zinc finger protein mex-5 (Caenorhabditis elegans), Q9XUB2; activity score (negative = inhibition of binding), % at 10 µM; MEX-5/FITC-TCR2 RNA binding; stronger effect = lower value;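 active = inhibition past about -25% in most replicates, and total fluorescence under double the plate's negative control median, limit read from the data; inconclusive = replicates evenly split on the limit, or fluorescence at least double controls; inactive = too little inhibition in most replicates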;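 note: 0% = DMSO and -100% = 5 µM competing unlabeled TCR2 RNA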
MLLE-PAM2 inh = inhibitors of PABP1 MLLE–PAM2 peptide binding, primary screen, biochemical, fluorescence polarization, FITC-PAM2, GST-MLLE; inhibition, % at 20 µM; hit rate 0.36% among 360,000; in the data active = inhibition above about 35%, passing the limit was not always enough;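 note: plate controls were DMSO wells with GST-MLLE for no effect and wells lacking GST-MLLE protein for full effect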
Target sequence (P11940 whole entry, looked up): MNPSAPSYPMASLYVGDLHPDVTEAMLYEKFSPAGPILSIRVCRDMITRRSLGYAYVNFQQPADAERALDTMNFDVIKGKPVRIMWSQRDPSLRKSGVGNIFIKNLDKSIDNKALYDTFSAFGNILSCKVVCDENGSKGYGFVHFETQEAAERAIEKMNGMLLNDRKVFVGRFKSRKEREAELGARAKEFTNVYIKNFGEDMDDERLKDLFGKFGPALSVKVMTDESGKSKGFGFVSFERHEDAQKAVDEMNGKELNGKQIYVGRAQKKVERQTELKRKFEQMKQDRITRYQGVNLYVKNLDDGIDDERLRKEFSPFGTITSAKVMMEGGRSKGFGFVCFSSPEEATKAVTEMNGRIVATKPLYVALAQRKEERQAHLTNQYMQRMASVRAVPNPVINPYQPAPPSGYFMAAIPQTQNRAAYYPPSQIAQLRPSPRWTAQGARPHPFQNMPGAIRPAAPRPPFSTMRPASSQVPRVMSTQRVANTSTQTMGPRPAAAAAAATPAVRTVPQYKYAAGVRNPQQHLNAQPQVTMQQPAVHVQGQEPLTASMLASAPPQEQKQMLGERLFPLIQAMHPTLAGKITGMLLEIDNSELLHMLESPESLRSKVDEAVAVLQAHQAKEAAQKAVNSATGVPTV
PABP polyA inh = PABP poly(A) RNA binding inhibitors, primary screen, biochemical, fluorescence polarization, uHTS; Polyadenylate-binding protein 1 (Homo sapiens), P11940; hit rate 1% among 290,000; calls only at 35 µM;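 note: calls also rest on retests at 20 µM and on dose response follow-up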
* = called active by the depositor. Most compounds without a hit are left out; they make up all but 1.8% or so of the library. Unless noted, the rule behind the calls is not given here.

Screening CC(Sc1nc2sc3c(c2c(=O)n1-c1ccccc1)CCCC3)C(=O)O (stereo not drawn) returned eIF4H inh -6, EBV gp42 block -30, MEX-5 binding 1, MLLE-PAM2 inh 3 and PABP polyA inh inactive.
Fc1ccc(-n2c(-c3ccco3)nc3nc4ccccc4nc32)cc1 was read as eIF4H inh 86*, EBV gp42 block 1, MEX-5 binding -3, MLLE-PAM2 inh -32 and PABP polyA inh active.
Screening CSc1nc2ncncc2[nH]1 returned MLLE-PAM2 inh -3.
Screening CCSC1=N/C(=C\c2ccc(C(=O)O)cc2)C(=O)S1 returned eIF4H inh 2, EBV gp42 block -5, MEX-5 binding -6, MLLE-PAM2 inh 9 and PABP polyA inh inactive.
CC(=O)c1ccc(NC(=O)CSc2ccsc2[N+](=O)[O-])cc1 was read as eIF4H inh 76, EBV gp42 block 51*, MEX-5 binding -4, MLLE-PAM2 inh 0 and PABP polyA inh active.
`COc1cc(CC2COC(c3ccc(O)c(OC)c3)C2COC(C)=O)ccc1O` (stereo not drawn) gave eIF4H inh 90*, EBV gp42 block 6, MLLE-PAM2 inh 1 and PABP polyA inh active.
Screening O=C1C(Cl)=C(Nc2ccccc2)C(=O)c2ccccc21 returned eIF4H inh 11, EBV gp42 block -6, MEX-5 binding 3, MLLE-PAM2 inh -1 and PABP polyA inh inactive.
Cc1ccc(Cn2c(=N)c(S(=O)(=O)c3ccc(Br)cc3)cc3c(=O)n4ccccc4nc32)cc1 was read as eIF4H inh 3, MEX-5 binding -16, MLLE-PAM2 inh -26 and PABP polyA inh inactive.
Screening CCOCCC(=O)Nc1ccc2c(c1)c(=O)n(C)n2CC=C(C)C returned MLLE-PAM2 inh 13.
Screening O=c1[nH]n2c(=O)c3c([nH]c2c1N=Nc1cccc(Cl)c1)CCC3 returned eIF4H inh 3, EBV gp42 block 52*, MEX-5 binding -4, MLLE-PAM2 inh 17 and PABP polyA inh inactive.
Screening N#C/C(=C\c1ccccc1)C(=O)NNS(=O)(=O)c1ccc(Br)cc1 returned MLLE-PAM2 inh -2.
CN(c1cccc(F)c1)c1cc2c(c3c1ccn3C)C1CCC2O1 (stereo not drawn) was read as MLLE-PAM2 inh -5.
`OC[C@H]1O[C@@H](c2nc3ccc(-c4nc(-c5ccc(Br)cc5)no4)cc3[nH]2)C[C@@H]1O` gave MLLE-PAM2 inh 1.
For O=C(/C=C/c1ccc(O)c(O)c1)OC1C(O)CC(OC(=O)/C=C/c2ccc(O)c(O)c2)(C(=O)O)CC1O (stereo not drawn) the results were eIF4H inh 7, EBV gp42 block 0, MEX-5 binding -32*, MLLE-PAM2 inh -12 and PABP polyA inh inactive.
Screening C[C@H](CO)N1C[C@H](C)[C@@H](CN(C)Cc2ccc3cccnc3c2)OCc2cnnn2CCCC1=O returned MLLE-PAM2 inh 10.
`Cc1nc(N)sc1-c1csc(Nc2cccc(C(=O)O)c2)n1` gave eIF4H inh 85*, MEX-5 binding -20, MLLE-PAM2 inh -28 and PABP polyA inh active.
Cc1ccc(N=Nc2c(O)n(CN3CCOCC3)c3ccccc23)cc1 was read as eIF4H inh inconclusive, EBV gp42 block 94*, MEX-5 binding -28*, MLLE-PAM2 inh -8 and PABP polyA inh inconclusive.
Screening COc1ccc(/C=N/NC2=NCCCCC2)c(OC)c1 returned eIF4H inh active, EBV gp42 block -20, MLLE-PAM2 inh -1 and PABP polyA inh active.
`CCOc1ccc(NC(=O)CN(C)C(=O)CSC(C)C(=O)Nc2cc(C)on2)cc1OCC` (stereo not drawn) gave eIF4H inh 35, MEX-5 binding 4, MLLE-PAM2 inh -5 and PABP polyA inh active.
CCOCC(=O)Nc1c(C(=O)N2CCN(c3ncccn3)CC2)oc2ccccc12 was read as eIF4H inh -6, MEX-5 binding 2, MLLE-PAM2 inh 10 and PABP polyA inh inactive.
For COc1ccc(CCNc2nc(-c3ccc(F)cc3)c(CC(=O)O)s2)cc1OC the results were eIF4H inh 80, MEX-5 binding 1, MLLE-PAM2 inh -53 and PABP polyA inh active.
Screening Cc1cc(NS(=O)(=O)c2ccc(NC(=O)c3cc4c(=O)n5ccccc5nc4s3)cc2)nc(C)n1 returned eIF4H inh 72, EBV gp42 block 14, MEX-5 binding -4, MLLE-PAM2 inh -4 and PABP polyA inh active.
`Cc1ccccc1NC(=O)c1sc2nc3c(c(-c4ccco4)c2c1N)CCC3` gave eIF4H inh 88*, EBV gp42 block -1, MEX-5 binding 4, MLLE-PAM2 inh 14 and PABP polyA inh active.
`O=C1C2C3C=CC(CC3)C2C(=O)N1c1ccc(F)cc1` (stereo not drawn) gave eIF4H inh 4, MEX-5 binding -2, MLLE-PAM2 inh -14 and PABP polyA inh inactive.
For O=C(O)Cn1c2ccccc2c2n[nH]c(=S)nc21 the results were eIF4H inh 13, MEX-5 binding -6, MLLE-PAM2 inh 43* and PABP polyA inh inactive.
C[C@H](CO)N1C[C@H](C)[C@H](CN(C)S(C)(=O)=O)OCc2cnnn2CCCC1=O was read as MLLE-PAM2 inh -3.
COc1ccc(OC)c(/C=N/NC(=O)CCc2ccc(O)c(O)c2)c1 was read as eIF4H inh 21*, EBV gp42 block 0, MEX-5 binding -7, MLLE-PAM2 inh 6 and PABP polyA inh active.
`Cc1ccccc1-c1cnc(C(O)c2c(C)ccc3ccccc23)[nH]1` (stereo not drawn) gave MLLE-PAM2 inh -7.
Screening O=C(O)CC(C(=O)O)N1C(=O)/C(=C/c2ccc(-c3nc4ccccc4s3)o2)SC1=S (stereo not drawn) returned eIF4H inh 127*, EBV gp42 block -5, MEX-5 binding 40, MLLE-PAM2 inh 11 and PABP polyA inh inactive.
For CC(C)c1ccc2nc3sc(C(=O)N4CCc5ccccc5C4)c(N)c3cc2c1 the results were eIF4H inh -2, EBV gp42 block 20, MEX-5 binding -16, MLLE-PAM2 inh 22 and PABP polyA inh inactive.
COc1cc(C2C(C#N)=C(N)Oc3cc(C)oc(=O)c32)cc2c1OCO2 (stereo not drawn) was read as eIF4H inh 69*, EBV gp42 block 16, MEX-5 binding -2, MLLE-PAM2 inh -21 and PABP polyA inh active.
`COC(=O)C(Sc1ccc(Cl)cc1)C1SC(=S)N(Cc2ccccc2)C1=O` (stereo not drawn) gave MLLE-PAM2 inh -17.
`COc1cc(/C=C2\SC(=O)N(c3cccc(Cl)c3)C2=O)cc([N+](=O)[O-])c1O` gave EBV gp42 block 87* and MLLE-PAM2 inh 85*.
CN1C(=O)/C(=C2/C=Cc3ccccc3N2CCCS(=O)(=O)O)SC1=S was read as eIF4H inh -6, EBV gp42 block -17, MEX-5 binding 4, MLLE-PAM2 inh 23 and PABP polyA inh inactive.
Cc1ccc(S(=O)(=O)N(C)C[C@@H]2OCc3cnnn3CCCC(=O)N([C@@H](C)CO)C[C@H]2C)cc1 was read as MLLE-PAM2 inh 13.

Bioassay records deposited in PubChem by several laboratories.
